Records with an inconclusive call do not appear. Active and inactive are the calls of the source. Rule for the calls, unless noted: active = hit-call score of the fitted dose curve at least 0.9, where 1 is the maximum; inconclusive = response in the unintended direction; inactive = score below 0.9.
Columns and labels:
[1] = biological target: Cellular tumor antigen p53 (Homo sapiens) (UniProt P04637); experiment: TOX21_p53_BLA_p2_ratio: Tox21 HCT-116 p53 Agonism Beta-lactamase Assay, Ratio, Phase 2 (AID 2283592)
Chain of Cellular tumor antigen p53 (Homo sapiens) (P04637 whole entry, looked up): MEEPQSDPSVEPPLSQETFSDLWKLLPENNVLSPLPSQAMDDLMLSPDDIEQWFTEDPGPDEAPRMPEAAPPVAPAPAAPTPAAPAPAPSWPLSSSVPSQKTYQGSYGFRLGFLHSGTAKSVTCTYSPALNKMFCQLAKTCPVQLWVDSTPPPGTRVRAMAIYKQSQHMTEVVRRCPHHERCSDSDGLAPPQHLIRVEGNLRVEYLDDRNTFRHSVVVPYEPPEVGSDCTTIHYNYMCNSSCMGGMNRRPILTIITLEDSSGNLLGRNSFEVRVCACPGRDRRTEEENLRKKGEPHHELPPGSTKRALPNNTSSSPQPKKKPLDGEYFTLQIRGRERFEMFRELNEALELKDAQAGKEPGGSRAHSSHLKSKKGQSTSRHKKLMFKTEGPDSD
Method in brief: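 HCT-116 cells with p53-responsive beta-lactamase reporter, 4000 cells/well, preincubated 5 h, then compound in DMSO (217-fold dilution) for 16 h at 37C. CCF4-AM substrate 2 h at room temperature; 460/530 nm emission ratio fitted upward versus DMSO.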

[2] = TOX21_p53_BLA_p3_viability: Viability Assessment in the Tox21 HCT-116 p53 Agonism Beta-lactamase Assay, Phase 3 (AID 2283593);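 note: cells exposed to compound for 16 h before reading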
Method in brief: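 HCT-116 cells (4000/well) rested 5 h at 37C, then got DMSO compounds by pin tool (217-fold dilution) for 16 h at 37C, 5% CO2. After the bla read, CellTiter-Glo was added and luminescence read at 30 min, room temperature.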

[3] = biological target: Cellular tumor antigen p53 (Homo sapiens) (UniProt P04637); experiment: TOX21_p53_BLA_p3_ratio: Tox21 HCT-116 p53 Agonism Beta-lactamase Assay, Ratio, Phase 3 (AID 2283596)
Method in brief: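 HCT116 p53-bla cells (4000/well) given compound in DMSO (217-fold dilution) after 5 h, incubated 16 h at 37C. CCF4-AM substrate 2 h at room temperature; 460/530 nm emission ratio, gain fitted against DMSO.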

[4] = TOX21_p53_BLA_p4_viability: Viability Assessment in the Tox21 HCT-116 p53 Agonism Beta-lactamase Assay, Phase 4 (AID 2283597);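 note: hits lower the luminescence signal meaning cytotoxicity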
Method in brief: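 HCT-116 p53-bla cells, 4000/well, dosed after 5 h attachment and incubated 16 h at 37 °C, 5% CO2. Viability from CellTiter-Glo ATP luminescence after 30 min at room temperature, taken after the beta-lactamase read; loss of signal indicates cytotoxicity.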

[5] = biological target: Cellular tumor antigen p53 (Homo sapiens) (UniProt P04637); experiment: TOX21_p53_BLA_p5_ratio: Tox21 HCT-116 p53 Agonism Beta-lactamase Assay, Ratio, Phase 5 (AID 2283599)
Method in brief: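 HCT-116 cells carrying a p53-inducible beta-lactamase reporter were seeded at 4000 cells/well and dosed after 5 h with compound in DMSO (217-fold dilution). After 16 h at 37C, CCF4-AM substrate was added for 2 h, and the 460/530 nm emission ratio was scored as gain-of-signal versus DMSO.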

[6] = TOX21_p53_BLA_p5_viability: Viability Assessment in the Tox21 HCT-116 p53 Agonism Beta-lactamase Assay, Phase 5 (AID 2283600)
Method in brief: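 HCT-116 p53 beta-lactamase reporter cells, 4000/well, were exposed to compound (pin transfer, 217-fold dilution) for 16 hours at 37C. Cellular ATP was read by CellTiter-Glo luminescence after 30 min at room temperature.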

[7] = biological target: Cellular tumor antigen p53 (Homo sapiens) (UniProt P04637); experiment: TOX21_p53_BLA_p4_ratio: Tox21 HCT-116 p53 Agonism Beta-lactamase Assay, Ratio, Phase 4 (AID 2283601)
Method in brief: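 HCT116 cells carrying an inducible beta-lactamase reporter were plated at 4000 cells/well, rested 5 h, then exposed to compounds in DMSO (217-fold dilution) for 16 h at 37C. CCF4-AM substrate was loaded 2 h at room temperature; 460/530 nm emission ratio scored gain-of-signal versus DMSO.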

[8] = test system: Thyroperoxidase (TPO), gene 54314; experiment: CCTE_Simmons_AUR_rTPO: CCTE's Amplex UltraRed Assay for Thyroperoxidase (TPO) Inhibition, Simmons Lab (AID 2283662)
Method in brief: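 Rat thyroid microsomes (5 ug protein) were incubated with test compound (8 concentrations, 5 nM–87.5 uM final, 0.5% DMSO), 25 uM Amplex UltraRed and 300 uM H2O2 in 200 mM phosphate buffer for 30 min at 37C in the dark; fluorescence read at 544/590 nm.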

[9] = biological target: Nucleoli Translocation, AR (gene 367) (UniProt P10275); experiment: UPITT_HCI_U2OS_AR_TIF2_Nucleoli_Antagonist: University of Pittsburgh U2OS Androgen Receptor-Transcriptional Intermediary Factor 2 (AR-TIF2) Antagonism High Content Imaging Assay for Nucleoli Translocation (AID 2283997)
Chain of Nucleoli Translocation, AR (gene 367) (P10275 whole entry, looked up): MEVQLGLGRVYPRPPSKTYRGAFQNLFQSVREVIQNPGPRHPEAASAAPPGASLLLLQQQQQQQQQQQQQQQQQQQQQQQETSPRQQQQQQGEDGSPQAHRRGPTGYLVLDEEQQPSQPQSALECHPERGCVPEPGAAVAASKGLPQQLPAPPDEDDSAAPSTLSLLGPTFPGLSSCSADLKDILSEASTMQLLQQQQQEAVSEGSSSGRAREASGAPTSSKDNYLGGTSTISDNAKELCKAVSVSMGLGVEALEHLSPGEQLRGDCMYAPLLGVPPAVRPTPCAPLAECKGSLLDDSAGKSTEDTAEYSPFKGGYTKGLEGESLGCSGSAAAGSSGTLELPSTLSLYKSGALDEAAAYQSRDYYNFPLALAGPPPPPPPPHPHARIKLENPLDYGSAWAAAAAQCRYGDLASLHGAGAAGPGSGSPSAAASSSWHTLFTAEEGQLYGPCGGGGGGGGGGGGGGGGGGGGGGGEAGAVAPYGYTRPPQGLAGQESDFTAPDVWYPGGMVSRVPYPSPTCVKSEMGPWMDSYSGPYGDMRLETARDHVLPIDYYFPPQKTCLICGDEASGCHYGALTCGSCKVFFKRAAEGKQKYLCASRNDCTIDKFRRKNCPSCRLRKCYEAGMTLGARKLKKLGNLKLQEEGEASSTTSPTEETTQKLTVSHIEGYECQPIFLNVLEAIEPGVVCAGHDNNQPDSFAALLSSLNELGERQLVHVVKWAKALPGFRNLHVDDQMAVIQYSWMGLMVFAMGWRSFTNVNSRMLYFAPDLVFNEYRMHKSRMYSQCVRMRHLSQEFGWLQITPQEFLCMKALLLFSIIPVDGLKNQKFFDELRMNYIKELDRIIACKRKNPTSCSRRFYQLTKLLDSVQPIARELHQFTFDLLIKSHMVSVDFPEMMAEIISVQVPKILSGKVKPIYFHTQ
Method in brief: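 U2OS cells expressing RFP-tagged human AR and GFP-tagged TIF2 were imaged by high-content fluorescence microscopy for red AR signal in the nucleolar region. Compounds were screened at 20 uM final (0.2% DMSO), with activity fitted relative to DHT as baseline.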

[10] = biological target: Ratio of Nucleoli Translocation and Cytoplasm, AR (gene 367) (UniProt P10275); experiment: UPITT_HCI_U2OS_AR_TIF2_Nucleoli_Cytoplasm_Ratio_Antagonist: University of Pittsburgh U2OS Androgen Receptor-Transcriptional Intermediary Factor 2 (AR-TIF2) Antagonism High Content Imaging Assay for Ratio of Nucleoli Translocation and Cytoplasm (AID 2283999);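 note: antagonists lower the DHT-driven ratio of nucleolar to cytoplasmic red signal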
Chain of Ratio of Nucleoli Translocation and Cytoplasm, AR (gene 367) (P10275 whole entry, looked up, the tested form may be a part): as the sequence (P10275 whole entry, looked up) above
Method in brief: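 Human osteosarcoma U2OS line, AR fused to RFP, coactivator TIF2 fused to GFP. Cpds 20 uM final, 0.2% DMSO (screen); 0.195–50 uM final, 0.5% DMSO (CRC). Endpoint: nucleoli/cytoplasm red signal ratio, DHT as baseline, loss-of-signal antagonist mode.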

[11] = CCTE_Harrill_HTTr_Viability_MCF7: CCTE's 6-hour Cell Viability Assessment for the High-Throughput Transcriptomics (HTTr) Platform, in MCF-7 cells cultured in DMEM + 10% fetal bovine serum, Harrill Lab (AID 2284010; active = hit-call score of the fitted dose curve at least 0.9, where 1 is the maximum; inactive = score below 0.9)
Method in brief: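 Cells were dosed with chemicals in an eight-point dilution series, imaged 6 hours later for propidium iodide uptake, and the endpoint was analyzed by bidirectional fitting against DMSO as negative control.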

[12] = CCTE_Harrill_HTTr_Apoptosis_MCF7: CCTE's 6-hour Apoptosis Assessment for the High-Throughput Transcriptomics (HTTr) Platform, in MCF-7 cells cultured in DMEM + 10% fetal bovine serum, Harrill Lab (AID 2284011; active = hit-call score of the fitted dose curve at least 0.9, where 1 is the maximum; inactive = score below 0.9)
Method in brief: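 MCF-7 cells in DMEM + 10% FBS exposed 6 h to chemicals over an eight-point dilution series. Caspase-3/7 activation imaged by high-content CellEvent Green staining; fitted bidirectionally versus DMSO.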

[13] = CCTE_Shafer_MEA_dev_firing_rate_mean: CCTE's Neural Network Formation Assay for Mean Firing Rate, Shafer Lab (AID 2284031; active = hit-call score of the fitted dose curve at least 0.9, where 1 is the maximum; inactive = score below 0.9)
Method in brief: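 Rat primary cortical neurons were seeded on multielectrode arrays and treated from plating through day 12, with redosing at each feed. Spontaneous spiking was recorded four times; mean firing rate AUC was fitted downward against DMSO.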

[14] = CCTE_Shafer_MEA_dev_per_burst_spike_percent: CCTE's Neural Network Formation Assay for Percent of Spikes in a Burst, Shafer Lab (AID 2284032; active = hit-call score of the fitted dose curve at least 0.9, where 1 is the maximum; inactive = score below 0.9)
Method in brief: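 Rat primary cortical neurons on 16-electrode MEA wells, dosed from plating day 0 for 12 days with renewal on DIV 5 and 9; spikes-in-bursts percentage averaged over bursting electrodes, collapsed as AUC across days 5, 7, 9, 12; loss direction versus DMSO.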

[15] = CCTE_Shafer_MEA_dev_active_electrodes_number: CCTE's Neural Network Formation Assay for Number of Active Electrodes, Shafer Lab (AID 2284040)
Method in brief: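 Primary rat cortical neurons on 16-electrode MEA wells, exposed from day 0 through day 12 with compound renewed at DIV 5 and 9 feeds. Active electrodes (mean firing ≥5 spikes/min) counted at DIV 5, 7, 9, 12; trapezoidal AUC across days, loss-of-signal versus DMSO.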

[16] = CCTE_Shafer_MEA_dev_bursting_electrodes_number: CCTE's Neural Network Formation Assay for Number of Bursting Electrodes, Shafer Lab (AID 2284043)
Method in brief: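 Primary rat cortical neurons were cultured on PEI-coated 48-well MEA plates (16 electrodes/well) and exposed from plating through day 12, with compound renewed at feeds on DIV 5 and 9. Electrodes bursting ≥1 per 2 min were counted on DIV 5, 7, 9, 12; trapezoidal AUC taken.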

Measured: AC50

c1ccc2cc3c(cc2c1)-c1cccc2cccc-3c12
active: [1] 3.24 µM | [3] 11 µM | [5] 4.58 µM | [7] 1.98 µM | [9] 1.19 µM
inactive: all other assays above
